Screen size: about 66,000 compounds; about 960 (1.5%) showed an effect of 50% or more. Only a selection was taken, and strong results are over-represented in it overall.
Tested on: Trypanosoma brucei
Test: Trypanosoma brucei 72 hour study
Assay type: functional, organism-based
Parameters: scale not given: in the data most compounds retested in dose-response had high values

CC(C)n1ccnc1CN1CCCN(C(=O)c2cccnc2O)CC1
Percent Effect (30 µM, 30.03 µM): -16.49%

Cc1occc1C(=O)N1CCCN(Cc2nccn2C(C)C)CC1
Percent Effect (30.3 µM, […]): 53.23%

Cc1occc1C(=O)N1CCCN(Cc2nccn2C)CC1
Percent Effect (30.3 µM, […]): 4.115%

CCS(=O)(=O)N1Cc2[nH]nc(COCc3cccnc3)c2C1.O=C(O)C(F)(F)F
Percent Effect (30.3 µM, […]): -37.05%

CC(C)N1CC[C@H]2[C@H](C[C@@H](Cn3cccn3)N2c2nccs2)C1.O=C(O)C(F)(F)F.O=C(O)C(F)(F)F.O=C(O)C(F)(F)F
Percent Effect (30.3 µM, […]): -34.12%

CCC(=O)N1CC[C@H]2[C@H](C[C@@H](Cn3cccn3)N2c2nccs2)C1.O=C(O)C(F)(F)F.O=C(O)C(F)(F)F
Percent Effect (30.3 µM, […]): -3.444%

O=C(O)C(F)(F)F.O=C(O)C(F)(F)F.O=C(O)C(F)(F)F.c1cnn(C[C@@H]2C[C@@H]3CN(CC4CC4)CC[C@@H]3N2c2nccs2)c1
Percent Effect (30.3 µM, […]): 61.8%

CC(=O)N1CCC2(CC1)C(=O)N(CC1CCN(C)CC1)c1ccccc12.O=C(O)C(F)(F)F
Percent Effect (30.3 µM, […]): -5.968%

CCNc1cc2c(nn1)CCN(C(=O)c1cc3ccccc3o1)C2
Percent Effect (10 µM): -51.84%
Percent Effect (30.3 µM, […]): 2.809%

CCNc1cc2c(nn1)CCN(C(=O)c1cc3nc(C)ccc3o1)C2
Percent Effect (30 µM, 30.03 µM): 62.84%

CCNc1cc2c(nn1)CCN(C(=O)c1cc3cc(C)ccc3o1)C2
Percent Effect (10 µM): -11.72%
Percent Effect (30.3 µM, […]): 30.23%

Cn1cc(CNC2CCc3c(ccc(=O)n3Cc3ccncc3)C2)cn1.O=C(O)C(F)(F)F.O=C(O)C(F)(F)F (configuration not stated)
Percent Effect (30.3 µM, […]): 3.089%

CCc1cc(N(C)Cc2ccno2)n2nc(C)c(C)c2n1
Percent Effect (30 µM, 30.03 µM): 69.73%

CCc1cc(N(C)Cc2ccncn2)n2nc(C)c(C)c2n1
Percent Effect (30 µM, 30.03 µM): 25.26%

CCc1cc(N(C)Cc2ccnc(C)c2)n2nc(C)c(C)c2n1
Percent Effect (30 µM, 30.03 µM): -13.68%

CC(=O)N1CCCN(C(=O)c2ccc(=O)n(C)c2)c2ccccc21
Percent Effect (30.3 µM, […]): -14.08%

Cn1cc(N2CC3(CCN(CC4CC4)CC3)OCC2=O)cn1.O=C(O)C(F)(F)F
Percent Effect (30 µM, 30.03 µM): -14.55%

O=C(NCCC1=CCCCC1)c1n[nH]c2c1CCCC2
Percent Effect (30.3 µM, […]): 9.564%

Cc1cc(C(=O)N2CCN(C)CC2)nn1CC(=O)NCc1cccs1.Cl
Percent Effect (30.3 µM, […]): 4.887%

CN1CCc2c(C#N)c(NCC3CCCO3)n3cnnc3c2C1.Cl (configuration not stated)
Percent Effect (30 µM, 30.03 µM): -22.69%

CC(NC(=O)CSCC(N)=O)c1ccccc1Oc1ccccc1 (configuration not stated)
Percent Effect (30.3 µM, […]): 5.896%

CN1[C@H](CN2CCCC2)C[C@@H]2CN(C(=O)c3cccn3C)CC[C@@H]21.O=C(O)C(F)(F)F.O=C(O)C(F)(F)F
Percent Effect (30.3 µM, […]): 14%

Cc1ccc(S(=O)(=O)Nc2cnn(C3CCOCC3)c2)cc1C
Percent Effect (30 µM, 30.03 µM): -12.07%

O=S(=O)(Nc1cnn(C2CCOCC2)c1)c1ccc(F)c(F)c1
Percent Effect (30 µM, 30.03 µM): 51.53%

O=C(O)c1cc(S(=O)(=O)Nc2cnn(C3CCOCC3)c2)ccc1F
Percent Effect (30 µM, 30.03 µM): -3.686%

CC(C)CS(=O)(=O)N1CCC2(CN(c3ccsc3)C(=O)CN2C)C1.O=C(O)C(F)(F)F (configuration not stated)
Percent Effect (30 µM, 30.03 µM): -44.48%

O=C(CCn1ccccc1=O)Nc1ccc(C(=O)O)cc1
Percent Effect (30 µM, 30.03 µM): 4.206%

Cl.NCCC(=O)Nc1ccc(-c2ccccc2)cc1
Percent Effect (30.3 µM, […]): 22.23%
Percent Effect (10 mM, 10 mM as filed; unlikely as a test dose): 97.12%

CC(=O)Nc1ccc(-c2ccccc2NC(=O)CN)cc1
Percent Effect (30 µM, 30.03 µM): -52.76%

O=C(O)C(F)(F)F.O=C([C@H]1C[C@H]2OCC[C@H]2N(CC2CC2)C1)N1CCCCO1
Percent Effect (30.3 µM, […]): -275.5%

O=C(O)C(F)(F)F.O=C1COC2(CCN(Cc3ccsc3)CC2)CN1
Percent Effect (30 µM, 30.03 µM): -11.85%

CS(=O)(=O)NCC1CCCN(Cc2ccccc2F)C1 (configuration not stated)
Percent Effect (30 µM, 30.03 µM): -12.86%

COC1CCN(C(=O)Nc2ccccc2)CC(=O)N(C)c2ccccc21 (configuration not stated)
Percent Effect (30.3 µM, […]): 83.76%

COC1CN(C(=O)Nc2ccccc2)CCC(=O)N(C)c2ccccc21 (configuration not stated)
Percent Effect (30.3 µM, […]): -31.75%

COC1CCN(C(=O)C2CCCC2)CC(=O)N(C)c2ccccc21 (configuration not stated)
Percent Effect (30.3 µM, […]): -34.54%

COCCOc1cccc(CNCc2c(C)nn(C)c2N(C)C)c1
Percent Effect (10 µM): -49.16%

Cc1nc(C)n(CC2CN(c3ncnc4[nH]ccc34)CCO2)n1 (configuration not stated)
Percent Effect (30 µM, 30.03 µM): 20.56%

Cc1nc(C)n(CC2CCCN(c3ncnc4[nH]ccc34)C2)n1 (configuration not stated)
Percent Effect (30 µM, 30.03 µM): 50.76%

Cc1nc(C)n(CC2CCCN(c3ncnc4ccccc34)C2)n1 (configuration not stated)
Percent Effect (30.3 µM, […]): 12.87%

CC(C)NC(=O)[C@@]12CCO[C@@H]1CCN(Cc1ccco1)C2.O=C(O)C(F)(F)F
Percent Effect (30.3 µM, […]): -46.6%

COc1cc(C)c(-c2ccc(F)c3c2OC(CN)C3)cc1C (configuration not stated)
Percent Effect (30 µM, 30.03 µM): -14.37%

CCN1CCn2c(C)cnc2C12CCN(C(=O)N(C)C)CC2.O=C(O)C(F)(F)F.O=C(O)C(F)(F)F
Percent Effect (30.3 µM, […]): -17.98%

CC(C)(C)c1cnc(CN2CCC[C@H]2CO)o1
Percent Effect (30 µM, 30.03 µM): 19.26%

Cc1nc(C)n(CC2CCCCN2Cc2ncc(C(C)(C)C)o2)n1 (configuration not stated)
Percent Effect (30 µM, 30.03 µM): 13.64%

CCC1CCCCN1Cc1ncc(C(C)(C)C)o1 (configuration not stated)
Percent Effect (30.3 µM, […]): 100.3%
Percent Effect (10 mM, 10 mM as filed; unlikely as a test dose): -33.47%

CC(C)(C)c1cnc(CN2CCCCC2Cn2cccn2)o1 (configuration not stated)
Percent Effect (30.3 µM, […]): -24.92%
Percent Effect (10 mM, 10 mM as filed; unlikely as a test dose): -80.62%

Cc1cc(C)n(CC2CCCN2Cc2ncc(C(C)(C)C)o2)n1 (configuration not stated)
Percent Effect (30.3 µM, […]): 1.727%
Percent Effect (10 mM, 10 mM as filed; unlikely as a test dose): -8.311%

Cc1nc(C)n(CC2CCCN2Cc2ncc(C(C)(C)C)o2)n1 (configuration not stated)
Percent Effect (30.3 µM, […]): 101.7%
Percent Effect (10 mM, 10 mM as filed; unlikely as a test dose): -27.43%

Cc1cc(NC(C)c2csc(C)n2)n2nc(C)c(C)c2n1 (configuration not stated)
Percent Effect (30 µM, 30.03 µM): -27.53%

CC1(C)CNC(=O)c2nc(-c3n[nH]c(=O)[nH]3)[nH]c2C1
Percent Effect (30 µM, 30.03 µM): -63.36%

COc1ccc(F)cc1-c1ccccc1CC1CNCCNC1=O.Cl (configuration not stated)
Percent Effect (30.3 µM, […]): -18.15%

CCCN(C(=O)c1cccnc1)c1nc2c(s1)CCc1c-2cnn1C
Percent Effect (30.3 µM, […]): 48.91%

Cc1cc(C)c2cc(CNCc3ccco3)c3nn(C)c(=O)n3c2c1
Percent Effect (30.3 µM, […]): 8.532%

Cc1cc(CN2CCC(c3nccn3C(C)C)CC2)ccc1F
Percent Effect (30 µM, 30.03 µM): -24.52%

COC1CN(C(=O)CC(C)(C)C)CCC(=O)N(C)c2ccccc21 (configuration not stated)
Percent Effect (30.3 µM, […]): -11.06%

Cn1cnnc1C1CCN(C(=O)c2cc(-c3ccccc3)on2)CC1
Percent Effect (30 µM, 30.03 µM): -50.55%

COCCNC(=O)[C@H]1C[C@@H]2CCN(c3ccccc3)C[C@H]2O1.O=C(O)C(F)(F)F
Percent Effect (30.3 µM, […]): -28.03%

CN1CCN(c2ncnc3c2CCN(S(=O)(=O)C2CC2)CC3)CC1.O=C(O)C(F)(F)F
Percent Effect (30.3 µM, […]): -13.78%

CCOC(=O)C1CCCN(Cc2c[nH]nc2-c2cc3ccccc3o2)C1 (configuration not stated)
Percent Effect (30.3 µM, […]): 15.89%

O=C(C1=CCCC1)N1CCO[C@H]2[C@@H](Oc3ccccn3)CC[C@@H]21.O=C(O)C(F)(F)F
Percent Effect (30 µM, 30.03 µM): 21.55%

CNC(=O)N1CCC2(CC1)c1ncc(C)n1CCN2C.O=C(O)C(F)(F)F.O=C(O)C(F)(F)F
Percent Effect (30.3 µM, […]): 11.26%

O=C(O)c1cc(-c2ccoc2)cc(S(=O)(=O)NC2CC2)c1
Percent Effect (30 µM, 30.03 µM): 27.37%

CC(=O)N1CCC(CCc2ccnc(NC(=O)c3ccccn3)c2)CC1
Percent Effect (30.3 µM, […]): 56.75%

COCCn1cc(NC(=O)NCC(C)N2CCOCC2)cn1 (configuration not stated)
Percent Effect (30.3 µM, […]): -22.83%

COc1ccccc1CC1CCN(C(=O)CCN2CCOC2=O)CC1
Percent Effect (30.3 µM, […]): 4.544%

O[C@]12CC[C@H](CC1)N(Cc1ccc(F)cc1)C2CN1CCOCC1 (some centres not stated)
Percent Effect (30.3 µM, […]): -19.63%

CC(N)C(=O)N1CCC(Oc2cccc(C(F)(F)F)c2)CC1 (configuration not stated)
Percent Effect (30.3 µM, […]): 98.32%

COc1ccc(OCCc2sc(C3(O)CCCNCC3)nc2C)cc1.Cl (configuration not stated)
Percent Effect (30.3 µM, […]): 34.01%

Nc1cc(-c2c[nH]nc2C2CCCCN2C(=O)C2CCCC2)ccn1 (configuration not stated)
Percent Effect (30.3 µM, […]): 11.59%

CC(C)NC(=O)c1csc(NC2CC2)n1
Percent Effect (30 µM, 30.03 µM): -15.9%

O=C(Nc1nccs1)c1csc(NC2CCCC2)n1
Percent Effect (30 µM, 30.03 µM): 93.86%

O=C(c1nc(-c2ccc3cc[nH]c3c2)no1)N1CCCC1
Percent Effect (30 µM, 30.03 µM): 53.89%

COc1cccc(C(=O)N2CCc3nc(C4CCCN4)ncc3C2)c1.Cl (configuration not stated)
Percent Effect (30.3 µM, […]): -17.69%

CCC1(O)CCCN(c2nc(-c3ccccn3)nc3c2c(C)nn3C)C1 (configuration not stated)
Percent Effect (30 µM, 30.03 µM): 51.81%

O=C(O)C(F)(F)F.O=C([C@@H]1CC[C@@H]2[C@@H](CCN2c2ccncn2)O1)N1CCCCO1
Percent Effect (30.3 µM, […]): -55.7%

Cc1cc(C(F)(F)F)nc(CCNC(C)Cn2ccnc2)n1 (configuration not stated)
Percent Effect (30 µM, 30.03 µM): -48.3%

CNc1cc(C)nc(N2C[C@H](NC(=O)C3CCOCC3)[C@@H](C3CC3)C2)n1
Percent Effect (30 µM, 30.03 µM): -23.63%

CN(C)CC1(O)CCN(S(=O)(=O)c2cccc(F)c2)C1 (configuration not stated)
Percent Effect (30.3 µM, […]): -12.71%

Cc1cc(NC(C)c2n[nH]c(C)n2)n2nc(C)c(C)c2n1 (configuration not stated)
Percent Effect (30 µM, 30.03 µM): -65.68%

Cc1nc(N)nc(C)c1CC(=O)NCc1ccc2nonc2c1
Percent Effect (30 µM, 30.03 µM): -40.59%

CC(C)NC(=O)c1cc2c(c3ccccc3n2C)n1C(=O)N(C)C
Percent Effect (30 µM, 30.03 µM): 61.67%

COc1cccc(CN2CCCCCC2c2cccc(C)c2)c1O (configuration not stated)
Percent Effect (30 µM, 30.03 µM): -7.245%

Cc1ccoc1C(=O)N1C[C@H]2CCC[C@@]2(COCc2ccncc2)C1.O=C(O)C(F)(F)F
Percent Effect (30 µM, 30.03 µM): 58.51%

COCCN1CCC(CNC(=O)C2(c3cccc(Cl)c3)CC2)C1 (configuration not stated)
Percent Effect (30.3 µM, […]): 10.42%

Cc1cc(O)c(OCC(=O)/N=c2\[nH]c(C)cs2)cn1
Percent Effect (30 µM, 30.03 µM): -14.8%

COC1CCN(C(=O)Cc2csc(-c3ccc(F)cc3)n2)CC1
Percent Effect (30.3 µM, […]): 9.7%

Cl.Fc1cccc(F)c1Cn1c(C2CCNCC2)cc2cccnc21
Percent Effect (30.3 µM, […]): 90.9%

CC(=O)Nc1ccc(CCC2(NC(=O)C3CC3)CCCCC2)cn1
Percent Effect (30.3 µM, […]): 1.37%

O=C(Nc1cccc(CN2CCOC2=O)c1)N1CCCCCC1
Percent Effect (30 µM, 30.03 µM): -56.22%

CCN(Cc1c(F)cccc1Cl)c1cc(C2CCNCC2)nc(C)n1
Percent Effect (30 µM, 30.03 µM): 88.22%

Reference: ChEMBL document CHEMBL3988442, “University of Dundee, Small-Polar-MMV Screening Library” (2021)
